In PubChem BioAssay AID720608 (Broad Institute, 2013) one finds outcome data, which are given here for 1 compound.

Measured potencies and affinities stand elsewhere. Inconclusive results are not listed. Active and inactive are the calls of the source.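 How the source made its calls: active means compound whose fitted half-maximal concentration stays within twice the top dose, with falling signal, in all three exposure times; inconclusive means mixed calls across exposure times, weak flat curves, or poor fits; inactive means inactive at every exposure time, including opposite-direction effects.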

This experiment is described as follows: cytotoxicity in SR immunoblastic lymphoma cells – cell-based, CellTiter-Glo ATP luminescence, 8-48 h, dry powder, mechanism study for HRAS target identification, late-stage follow-up (AID 720608). For orientation: ATP-based viability assays read luminescence as a measure of living cells.

Regarding `Cc1onc(C(=O)N2CCN(C(c3ccncc3)c3ccncc3)CC2)c1[N+](=O)[O-]`, the call was inactive.
